Source: PubChem BioAssay (NCI)
About 83,000 compounds went through this panel and 20% of them were active in at least one assay; those are over-represented in the sample as a whole.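 Growth was measured after 48 h exposure to one concentration of compound in 96-well plates. Values under 10 count as active.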 Activity calls are given as the source filed them.

Columns and labels:
Test in all cases: NCI-60 one-dose screen, 48 h (100 = growth as untreated, 0 = no growth, -100 = all killed)
Conditions in all cases: 10 µM unless noted
[1] = system: DU-145 prostate
[2] = system: K-562 leukemia
[3] = system: MALME-3M melanoma
[4] = system: MDA-MB-231 breast
[5] = system: RXF 393 renal
[6] = system: SF-268 CNS
[7] = system: SF-295 CNS
[8] = system: SF-539 CNS
[9] = system: UACC-257 melanoma
[10] = system: M14 melanoma
[11] = system: HT29 colon
[12] = system: SNB-75 CNS
[13] = system: SNB-19 CNS
[14] = system: U251 CNS
[15] = system: PC-3 prostate
[16] = system: SK-MEL-5 melanoma
[17] = system: UACC-62 melanoma
[18] = system: LOX IMVI melanoma
[19] = system: SK-MEL-28 melanoma

Measured: growth

CCN1C(=O)N(CC)C2C1NN=c1s/c(=C\c3ccc(C(F)(F)F)cc3)c(=O)n12 (stereo not given)
inactive: [3] 49.5% | [5] 24.1% | [6] 53.5% | [7] 14.1% | [9] 48.9% | [12] 15% | [13] 24% | [15] 22.6% | [17] 30.9% | [18] 17.4% | [19] 55.8%
active: [1] 6.72% | [2] 7.4% | [4] 9% | [8] -21.6% | [10] 6.9% | [11] 1.55% | [14] 6.65% | [16] 6.27%

CC1(C)CC[C@]23CC[C@]4(C)[C@H](CC[C@@H]5[C@@]6(C)C/C(=C/c7ccncc7)C(=O)C(C)(C)[C@@H]6CC[C@]54C)[C@H]2[C@H]1OC3
inactive: [1] 82.1% | [2] 69.9% | [3] 87.9% | [4] 65.5% | [5] 88.4% | [6] 78.1% | [7] 90.9% | [8] 58.7% | [9] 85.5% | [10] 96.6% | [11] 43.9% | [12] 61.4% | [13] 83.4% | [14] 70% | [15] 51% | [16] 78.8% | [17] 90.5% | [18] 73.1% | [19] 76%

O=C(O)c1ccc(-c2ccc(/C=N/Nc3nc(Nc4ccccc4)nc(N4CCCCC4)n3)o2)cc1
active: [7] -21.9%
inactive: [1] 66.7% | [2] 67.5% | [3] 59% | [4] 96.5% | [5] 65.4% | [6] 71.7% | [8] 75.2% | [9] 93.9% | [10] 83.1% | [11] 63.4% | [12] 65.7% | [13] 61% | [14] 43.2% | [15] 65.6% | [16] 71.5% | [17] 67.6% | [18] 68.6% | [19] 78.9%

O=C1/C(=C\c2ccccn2)c2ccccc2N1c1c(Cl)cccc1Cl
active: [1] -0.0912% | [2] 9.42% | [5] -35.2% | [6] 7.81% | [8] 1.27% | [10] -43.6% | [12] -28.2% | [14] -2.48% | [18] -89.2%
inactive: [3] 67.3% | [4] 15.7% | [7] 12.3% | [9] 59.3% | [13] 34.8% | [15] 31.4% | [16] 23.7% | [17] 24.9% | [19] 14.6%

COc1ccc(C2=NN(C(C)=O)C(c3cn(-c4ccccc4)nc3-c3ccc(Cl)cc3)C2)cc1 (stereo not given)
inactive: [1] 17.4% | [2] 13.1% | [3] 52% | [4] 17.2% | [6] 27.2% | [7] 42.4% | [8] 15.8% | [9] 66.4% | [10] 17.2% | [13] 34.2% | [15] 34.3% | [16] 27.1% | [17] 20% | [19] 56.3%
active: [5] -10.5% | [11] -6.18% | [12] -4.48% | [14] -7.11% | [18] 0.526%

O=c1c2c3c(sc2n2c(-c4cc(-c5ccccc5)no4)nnc2n1Cc1ccccc1)CCCC3
inactive: [1] 88.5% | [2] 64.9% | [3] 122% | [4] 80.5% | [5] 77.8% | [6] 93.5% | [7] 83.4% | [8] 114% | [9] 110% | [10] 111% | [11] 108% | [14] 94.3% | [15] 71.8% | [16] 105% | [17] 80.7% | [18] 81% | [19] 127%

Cn1c2c(c3ccc(Cl)c(Cl)c31)C(C#N)C(C)(C)NC2=O (stereo not given)
active: [16] 5.3%
inactive: [1] 106% | [2] 74.5% | [3] 90.4% | [4] 81.1% | [5] 76.4% | [6] 99.6% | [7] 76.1% | [8] 86.2% | [9] 77.4% | [10] 90.3% | [11] 88.5% | [12] 76.6% | [13] 91.8% | [14] 91.1% | [15] 95.1% | [17] 66.6% | [18] 84.4%

COc1ccc(Oc2nc(Nc3ccc(N4CCOCC4)cc3)ncc2NC(=O)Nc2cc(OC)cc(OC)c2)cc1
active: [3] 7.76% | [4] 1.79% | [5] -29.2% | [8] -32.5% | [11] -32.8% | [14] -35.8% | [16] -32.8% | [17] -8.63% | [19] 5.33%
inactive: [1] 12.8% | [2] 19.9% | [6] 34.3% | [7] 34.4% | [9] 35.9% | [10] 21.4% | [12] 53.3% | [13] 28.3% | [15] 11.6% | [18] 24.1%

C=C1C(=O)O[C@H]2[C@H]1CC/C(COC(=O)NCc1ccc(Cn3c(=O)sn(-c4ccc(C#N)cc4)c3=O)cc1)=C\CC[C@@]1(C)O[C@@H]21
inactive: [2] 20.4% | [3] 56.9% | [4] 48.6% | [5] 52.7% | [6] 75.1% | [7] 102% | [8] 61.2% | [9] 69.4% | [10] 68.8% | [11] 48.2% | [12] 80.3% | [13] 88.5% | [14] 81.2% | [15] 71.6% | [16] 89.5% | [17] 69.3% | [18] 65.9% | [19] 87.2%
active: [1] 8.56%

COc1cccc(NCc2nnc(Nc3ccc(Cl)cc3)c3ccccc23)c1
active: [1] 8.3% | [2] 2.2% | [3] -22% | [4] -27.1% | [5] -11.6% | [6] 2.52% | [7] -22.6% | [8] -10.2% | [9] -39.7% | [10] -15.7% | [11] -21% | [14] -56.2% | [15] -13.6% | [17] -29.2% | [18] -58.7% | [19] -16.1%
inactive: [13] 17.8%

CC[C@]12C=CCN3CC[C@@]4(c5ccc(OC)cc5N(C)[C@H]4[C@@](O)(C(=O)OC)[C@@H]1OC(=O)CCC[P+](c1ccccc1)(c1ccccc1)c1ccccc1)[C@@H]32
active: [3] -12.4% | [4] 1.29% | [9] -27.3% | [12] -4.39% | [14] 4.03% | [15] 2.13% | [16] -91.5% | [17] -59.3% | [18] 8.81%
inactive: [1] 18% | [2] 10.4% | [5] 28.9% | [6] 19.2% | [7] 23.3% | [8] 16.2% | [10] 17.7% | [13] 11% | [19] 20.9%

C=C(C)[C@@H]1CCC[C@]2(C(=O)N3CCN(C)CC3)CC[C@]3(C)[C@@H](CC[C@@H]4[C@@]5(C)CC/C(=N\NC(=O)c6ccncc6)C(C)(C)[C@@H]5CC[C@]43C)[C@@H]12
inactive: [1] 100% | [2] 17.6% | [3] 74.1% | [4] 66.8% | [5] 99.7% | [6] 84.2% | [7] 104% | [8] 104% | [9] 103% | [10] 74.3% | [11] 98.8% | [12] 77.7% | [13] 83.5% | [14] 99.8% | [15] 87% | [16] 92.9% | [17] 87.4% | [18] 89.3% | [19] 95.5%

Cc1ccc(-c2nc3nc(-c4ccccc4)nc(N4CCCN(S(C)(=O)=O)CC4)c3o2)cc1
inactive: [1] 57.1% | [2] 84.5% | [3] 55.5% | [4] 73.5% | [5] 19.4% | [6] 76% | [7] 87.4% | [8] 30.7% | [9] 75.4% | [10] 70.9% | [11] 58.4% | [13] 86.5% | [14] 69.7% | [15] 68.3% | [17] 81.7% | [18] 71.7% | [19] 70.9%

CCCCCCCCCCCCCCCCCC1=NC(C)(C)CN1CC(C)O (stereo not given)
inactive: [1] 34.5% | [3] 97.4% | [5] 66.4% | [6] 14.6% | [7] 95.9% | [8] 19.9% | [9] 103% | [10] 36.6% | [12] 97.8% | [13] 85.3% | [14] 74% | [15] 53.4% | [16] 100% | [17] 105% | [19] 105%
active: [2] -25.7% | [4] -9.03% | [11] -4.49% | [18] -83.1%

COc1ccc(-c2nn(-c3ccccc3)cc2/C=C/C(=O)NNC(=O)Nc2ccc(C)cc2)cc1
inactive: [1] 108% | [2] 78.3% | [3] 91.8% | [4] 83.5% | [5] 109% | [6] 102% | [7] 99% | [8] 101% | [9] 95.7% | [10] 94.1% | [11] 101% | [12] 96.5% | [13] 88.5% | [14] 94.3% | [15] 89.6% | [16] 96.5% | [17] 89.3% | [18] 97.6% | [19] 115%

Cc1ccc2nc(/C(C#N)=C(/CCCO)NC(Cc3ccccc3)C(=O)OCc3ccccc3)[nH]c(=O)c2c1 (stereo not given)
inactive: [1] 98.4% | [2] 119% | [3] 126% | [4] 113% | [5] 127% | [6] 102% | [7] 98.7% | [8] 65.1% | [9] 121% | [10] 98.4% | [11] 130% | [12] 113% | [13] 90.4% | [14] 104% | [15] 115% | [16] 73.3% | [17] 99.1% | [18] 98.5% | [19] 96.4%
